The values below come from article PMC8384837, “Expanding the binding specificity for RNA recognition by a PUF domain”.

Common to all, as to assay: yeast three-hybrid, YBZ-1, SC-Leu-His + 0.5 mM 3-AT, 4 days
Common to all, as to conditions: tags: N-Gal4 AD-HA kept; label: inside an RPR1-promoter hybrid RNA with tandem MS2 sites; ssRNA

In one assay the target is PUM1 PUF domain R4-RMG (Homo sapiens, UniProt Q14671 828-1176, N971R;H972M;Q975G). The procedure, abridged: (§1)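 The interaction score is the log change in variant frequency from input to selection. Scores were computed in log2 with a pseudocount of 1 for absent variants, using Illumina sequencing of PCR-amplified repeat regions. The input came from four days on SC-Leu and the selection from four days on SC-Leu-His + 0.5 mM 3-AT. The cells were strain YBZ-1 (LexA–MS2 coat fusion, HIS3 reporter) co-expressing Pumilio-1 PUF domain libraries and matching RNA elements from a centromeric plasmid.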

Another assay concerns the target PUM1 PUF domain R4-WSW (Homo sapiens, UniProt Q14671 828-1176, N971W;H972S;Q975W). The procedure, abridged: as §1
A further assay has as its target PUM1 PUF domain R3-SRA (Homo sapiens, UniProt Q14671 828-1176, C935S;Q939A). The procedure, abridged:
as §1

In another assay the target is PUM1 PUF domain R3-VRM (Homo sapiens, UniProt Q14671 828-1176, C935V;Q939M). A digest of the protocol: as §1
Another assay deals with PUM1 PUF domain R8-TWR (Homo sapiens, UniProt Q14671 828-1176, N1122T;Y1123W;Q1126R). The procedure, abridged:
as §1

The target of the next assay is PUM1 PUF domain R4-QHR (Homo sapiens, UniProt Q14671 828-1176, N971Q;Q975R). The procedure, abridged:
as §1

A further assay deals with PUM1 PUF domain R3-MRI (Homo sapiens, UniProt Q14671 828-1176, C935M;Q939I). The procedure, abridged:
as §1

The next assay addresses PUM1 PUF domain R5-PYF (Homo sapiens, UniProt Q14671 828-1176, C1007P;R1008Y;Q1011F). A digest of the protocol:
as §1

Another assay concerns the target PUM1 PUF domain R5-RKE (Homo sapiens, UniProt Q14671 828-1176, C1007R;R1008K;Q1011E). The procedure, abridged: as §1
For another assay, the target named is PUM1 PUF domain R5-SDE (Homo sapiens, UniProt Q14671 828-1176, C1007S;R1008D;Q1011E). A digest of the protocol: as §1

For “GGCUAGAACUAGUGGAUCCCCCGGCGCCCGGCGGCUCGAGCCCGGGUAAGUGUAAAUAGUCUGCAUGCCGCCGGGCGCCAUGCCUGCAGGUCGACUCUAGAAAACAUG”, the binding signal with PUM1 PUF domain R4-RMG is 2.77 log2 enrichment (interaction score); in the assay with PUM1 PUF domain R4-WSW, 4.02 log2 enrichment (interaction score); with PUM1 PUF domain R3-SRA it was 3.83 log2 enrichment (interaction score); in the assay with PUM1 PUF domain R3-VRM it was 3.67 log2 enrichment (interaction score); with PUM1 PUF domain R8-TWR, 4.94 log2 enrichment (interaction score).
As to “GGCUAGAACUAGUGGAUCCCCCGGCGCCCGGCGGCUCGAGCCCGGGUAAGUGUACAUAGUCUGCAUGCCGCCGGGCGCCAUGCCUGCAGGUCGACUCUAGAAAACAUG”, the values for the binding signal in the assay with PUM1 PUF domain R4-QHR and with PUM1 PUF domain R4-WSW were 2.26 log2 enrichment (interaction score) and 2.13 log2 enrichment (interaction score), respectively.
Regarding “GGCUAGAACUAGUGGAUCCCCCGGCGCCCGGCGGCUCGAGCCCGGGUAAGUGUAUAUAGUCUGCAUGCCGCCGGGCGCCAUGCCUGCAGGUCGACUCUAGAAAACAUG”, the binding signal with PUM1 PUF domain R4-WSW is 3.38 log2 enrichment (interaction score).
On to “GGCUAGAACUAGUGGAUCCCCCGGCGCCCGGCGGCUCGAGCCCGGGUAAGUGUAAUUAGUCUGCAUGCCGCCGGGCGCCAUGCCUGCAGGUCGACUCUAGAAAACAUG”, for which the binding signal with PUM1 PUF domain R3-SRA is 0.68 log2 enrichment (interaction score); with PUM1 PUF domain R3-VRM, 1.73 log2 enrichment (interaction score); in the assay with PUM1 PUF domain R3-MRI, 1.25 log2 enrichment (interaction score).
Regarding “GGCUAGAACUAGUGGAUCCCCCGGCGCCCGGCGGCUCGAGCCCGGGUAAGUGUUAAUAGUCUGCAUGCCGCCGGGCGCCAUGCCUGCAGGUCGACUCUAGAAAACAUG”, the binding signal in the assay with PUM1 PUF domain R5-PYF is 2.41 log2 enrichment (interaction score); with PUM1 PUF domain R5-RKE, 3.74 log2 enrichment (interaction score).
Consider “GGCUAGAACUAGUGGAUCCCCCGGCGCCCGGCGGCUCGAGCCCGGGUAAGUGUAAGUAGUCUGCAUGCCGCCGGGCGCCAUGCCUGCAGGUCGACUCUAGAAAACAUG”, for which the values for the binding signal with PUM1 PUF domain R3-SRA, with PUM1 PUF domain R3-VRM and in the assay with PUM1 PUF domain R3-MRI were 3.65 log2 enrichment (interaction score), 1.15 log2 enrichment (interaction score) and 5.12 log2 enrichment (interaction score), respectively.
As for “GGCUAGAACUAGUGGAUCCCCCGGCGCCCGGCGGCUCGAGCCCGGGUAAGCGUAAAUAGUCUGCAUGCCGCCGGGCGCCAUGCCUGCAGGUCGACUCUAGAAAACAUG”, the binding signal with PUM1 PUF domain R8-TWR is 5.17 log2 enrichment (interaction score).
For “GGCUAGAACUAGUGGAUCCCCCGGCGCCCGGCGGCUCGAGCCCGGGUAAGUGUCAAUAGUCUGCAUGCCGCCGGGCGCCAUGCCUGCAGGUCGACUCUAGAAAACAUG”, the binding signal in the assay with PUM1 PUF domain R5-RKE is 3.39 log2 enrichment (interaction score).
In the case of “GGCUAGAACUAGUGGAUCCCCCGGCGCCCGGCGGCUCGAGCCCGGGUAAGUGUGAAUAGUCUGCAUGCCGCCGGGCGCCAUGCCUGCAGGUCGACUCUAGAAAACAUG”, the binding signal with PUM1 PUF domain R5-SDE was 2.31 log2 enrichment (interaction score).
